# High-throughput results deposited in PubChem by National Center for Advancing Translational Sciences (NCATS).
# Pf Dd2 growth – blocks in vitro growth of P. falciparum Dd2; actives 4.3% (n = 120,000); Potency, µM (top dose mostly 28.9 µM), for inactives: top-dose activity, negative = inhibition, hits mostly inhibitors; P. falciparum Dd2 growth, SYBR Green, 72 h; AID 1347417; active means well fitted inhibition curve with a large enough effect;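 further: plate controls were DMSO vehicle for no effect and reference drug for full effect; nearly all actives have a fitted effect of over 65% in size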
#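 Readout: SYBR Green fluorescence, 485 nm excitation, 535 nm emission, after ~16 h lysis at 37C. Before that, Dd2-infected red cells (2.5% hematocrit) grew 72 h with compound, 29 uM top final concentration.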
# Active calls of the source: *; i = inactive; [ ] = dose if it differs, or a comment. The sample as a whole holds a higher share of hits than the screen did. Potency means the concentration at half of the fitted maximal effect.
SMILES,Pf Dd2 growth
CCc1ccc(C2CC(=O)c3c([nH]c(C(=O)OCCOc4ccccc4)c3C)C2)cc1 (stereo not given),5µM*
CCC(C)NC(=O)C1CCC(CNS(=O)(=O)c2cccc3nsnc23)CC1 (stereo not given),0.79µM*
O=C(NCC1(COc2ccc(C(F)(F)F)cn2)C[C@@H](O)[C@@H](O)C1)C1CC1 (stereo not given in full),10%[44.1 µM]
CSc1ccc(NC(=O)C2CCN(C(=O)c3ncn4c3COC(c3ccc(F)cc3)C4)CC2)cc1 (stereo not given),i
Cc1cc(=O)n(CC(=O)Nc2cccc(C(C)C)c2)c(N2CCOCC2)n1,i
CCN1CC(CN(C)Cc2cn(-c3ccccc3C)nc2-c2ccc(OC)c(F)c2)CC1=O (stereo not given),10µM*
O=C(Cn1nc2n(c1=O)CCCCC2)Nc1ccccc1C(F)(F)F,37%
CN1C(=O)[C@H]2CN(Cc3ccco3)C[C@H]2C1=O,42%
COc1cc2c(cc1OC)C(C[C@H]1CN(C(=O)Nc3cccc(Cl)c3)CC[C@H]1CC(=O)O)=NCC2,i
C#CCN(C)C[C@H]1CN2CC[C@H]1C[C@@H]2CNS(=O)(=O)c1ccccc1,i
COc1ccc(C(=O)N2CCC3(CCC3OC)CC2)cc1 (stereo not given),5%
CN(C)C(=O)N1CCCn2nc(CNC(=O)c3sccc3N)cc2C1,-12%
O=C1COCC2(CN1)CN(C(=O)c1ccc(Cl)cc1)C2,-12%[44.1 µM]
O=C(Cn1ccnn1)N1CCC2(CCCN(CC3CC3)C2=O)C1 (stereo not given),-5%
CCN1c2cc(C(=O)Nc3cccc(C(F)(F)F)c3)ccc2C(=O)N2CCCC21 (stereo not given),158%
COc1ccc(S(=O)(=O)N2C[C@@H]3C[C@H](C2)c2ccc(-c4cccc(C(F)(F)F)c4)c(=O)n2C3)cc1,-13%
Cc1noc(C)c1-c1cc2c(cc(C)n2C)c(-c2cccc([S+](C)(=O)[O-])c2)n1,i
CN1CCN(CCCNC(=O)CN2CC3CC(C2)[C@H]2CCCC(=O)N2C3)CC1 (stereo not given in full),-2%
Cc1ccc(Cn2c(C3CCN(C(=O)c4cccc(C)c4)CC3)n[nH]c2=O)cc1,-28%
O=C1NC2(CCNCC2)C(=O)N1CCCc1cccnc1,-3%
O=C(Nc1cnc(-c2ccc(Cl)cc2)nc1)c1ccccc1Cl,i
C[S+](=O)([O-])N1CC2(CCN(Cc3ccc(Cl)cc3)CC2)Cc2ccccc21,-29%
CN(C)C[C@@H]1CN(c2ccncn2)C[C@H]1NC(=O)COc1ccc(Cl)cc1,7.9µM*
COc1ccc(Br)c2c1-c1nc(NC(=O)c3ccccc3F)sc1C2,47%
COc1ccc(C)cc1NC(=O)CC(=O)Nc1ccc2nc3n(c(=O)c2c1)CCCCC3,-13%
SMILES,Pf Dd2 growth
COc1ccc2c(CNCc3cccs3)c(C(=O)O)n(Cc3ccc(F)cc3)c2c1,-3%
N[C@H]1[C@H](O)[C@@H](N2CCC(Cc3ccccc3)CC2)[C@@H]2OC[C@H]1O2,i
CC(C)S(=O)(=O)N1CC(N(C)Cc2cccnc2)C1,3%
COc1cc(Cl)ccc1C(=O)N1CCC(c2n[nH]c(=O)n2Cc2ccc(F)cc2)CC1,-28%
O=C(NCCCN1CCCC1)c1cn2ccnc(-c3ccccc3)c2n1,-16%
Cc1ccsc1CN1CCc2nc(N(C)C)[nH]c(=O)c2CC1,-27%[5.79 µM]
Cc1ccn2c(Nc3c(C)cccc3C)c(-c3ccsc3)nc2c1,11µM*
CN1CCN([C@H]2[C@@H]3OC[C@@H](O3)[C@@H](NC(=O)Nc3ccc(F)cc3)[C@@H]2O)CC1,-10%[44.1 µM]
CN1CC(=O)N(C2CCCNCC2)Cc2c1ncnc2N1CCC(N2CCCC2)CC1 (stereo not given),19%
CC1=C[C@@H](CNC(=O)Cn2cnnn2)[C@H](C(C)C)C[C@H]1Cc1nc2ccccc2n1C,10µM*
Cc1ncccc1C(=O)N1CCCC(c2nc(-c3cccnc3)no2)CCNC(=O)CC1 (stereo not given),i
O=C(C1CC1)N1CCCC(c2nn(-c3ccccc3)c(=O)[nH]2)C1 (stereo not given),-18%[44.1 µM]
COc1ccc(-c2cc(C(=O)NCC(C)C)c3c(C4CCCN4)nn(C)c3n2)cc1 (stereo not given),4µM*
COCCN1CCCN(C(=O)c2ccc(F)c(F)c2)c2ccccc21,i
COc1ccccc1-c1cc2c(ccn2Cc2ccncc2)c(N2CCOCC2)n1,-3%[44.1 µM]
O=C(NCC1CC1)c1cccc(OC2CN(Cc3ccc(OC(F)(F)F)cc3)C2)c1,8.9µM*
COc1ccc(CNC(=O)C2(N3C[C@@H](C)O[C@@H](C)C3)Cc3ccccc3C2)cc1,-8%
Cc1ccc(NC(=O)c2cc(S(=O)(=O)N3CCCC3)c[nH]2)c(C)c1,i
CS(=O)(=O)N(C1CCOCC1)C1CNC1,2%
CCOc1cc(C2C(C(=O)OC)=C(C)NC3=C2C(=O)c2ccccc23)c(Br)cc1O (stereo not given),-6%
O=CN1CCCC(n2cnc3cccnc32)C1 (stereo not given),3%[44.1 µM]
O=Cc1ccc(-c2ccc(C(=O)O)cn2)cc1,10%[44.1 µM]
O=C(CC1CCCCN(Cc2ccccc2)C1=O)Nc1ccc(F)cc1F (stereo not given),-3%
COc1ccc(CNC(=O)N(C)C2CCc3nn(CC4CC4)c(=O)n3CC2)cc1 (stereo not given),19%
CCOc1ccc(-c2cc3c(=O)n(CCNC(=O)c4ccc(OC)cc4)ccn3n2)cc1,i
SMILES,Pf Dd2 growth
CC(C)CNC1(Cc2cc(CN(C)C)on2)COC1,12%[44.1 µM]
CC(=O)N1Cc2ccccc2NC(=O)C12CCNCC2,20%
O=C(N[C@H]1C[C@H]2C(=O)NC[C@@H](CCC(=O)N3CCN(c4ccccn4)CC3)N2C1)c1ccccc1,6%
COCCNC(=O)[C@H]1C[C@H](Oc2ccccc2)CN1C(=O)CC(C)C,4%
COc1cc(-c2ccnc3nc(CCc4ccccc4)nn23)cc(OC)c1OC,11µM*
COc1ccc(C)cc1NC(=O)c1oc2ccc(S(=O)(=O)N3CCCCC3)cc2c1C,34%
CCOc1ccc(-c2cn3c(n2)sc2cc(C(=O)NC4CCCc5ccccc54)ccc23)cc1 (stereo not given),-20%
Cc1ccc(-c2cccc(CN)c2)c(C)c1,14µM*
O[C@@H]1C[C@@H](c2nc(Cc3ccccc3)no2)N(CCCc2ccccc2)C1,i
O=C(Nc1cccc(C(F)(F)F)c1)OC[C@H]1C[C@@H]2CCN1C[C@@H]2c1cc(C2CCCC2)nc(-c2ccncc2)n1,2.5µM*
O=C(Nc1cc2c(cc1C(=O)c1ccccc1Cl)OCCO2)c1ccc(Br)cc1,13%
CN(Cc1ccccc1)Cc1cn(C[C@H]2CC3CCN2C[C@@H]3C(=O)NCc2ccccc2)nn1 (stereo not given in full),i
Cc1n[nH]c(C)c1CCc1nc2c3ccccc3nc(SCC(=O)Nc3ccc(F)cc3)n2n1,8.9µM*
O=C1CCN(C(=O)C2CCN(C(=O)Cc3cccc(F)c3)CC2)CCCCCCN1,-13%
COCC1CCN(Cc2cn(-c3ccccc3C)nc2-c2ccc(OC)c(F)c2)CC1,10µM*
Cc1ccccc1-c1nc2cnccn2c1NCCC(=O)N1CCC(C)CC1,i
O=C1Nc2ccccc2CC12CCCN2CC1CCCCC1 (stereo not given),7.1µM*
CN1CCN(Cc2nc(C3(O)CCN(CC4CCCCC4)CC3)cs2)CC1,10µM*
COCCC(=O)N1[C@H]2CC[C@@H]1c1cnc(-c3ccccc3)nc1C2,-15%
Cc1ccc(Cl)cc1NC(=O)C1CCC(CNS(=O)(=O)c2cccc3nsnc23)CC1 (stereo not given),3.5µM*
O=C(Nc1ccccc1F)N1CC2CCC(C1)N2CC1CCCC1,-11%
Cc1ccc(CN2CCCCCNC(=O)CC2c2ccccc2)o1 (stereo not given),-4%
